Sampled rows, rich in hits. Any-hit rate of the full collection: about 6.1%.
D1 agonist = Allosteric Agonists of the Human D1 Dopamine Receptor: qHTS; HEK293 T-REx D1 cells, calcium flux, agonist mode; 1% of 360,000 active; activation, % at 2 µM; D(1A) dopamine receptor (Homo sapiens), P21728; AID 504660, 2011; in the data active = activation above about 30%; note: 0% is about no effect
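Agonism was scored from calcium flux recorded over 180 s (1 read/s) after pintool compound addition, following a 10-cycle baseline. Cells were inducible force-coupled HEK293 TREx D1, plated overnight at 30 C and loaded with no-wash calcium dye.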
D1 antag = Antagonist of Human D 1 Dopamine Receptor: qHTS; D(1A) dopamine receptor (Homo sapiens), P21728; HEK293 TREx D1 cells, calcium flux, dopamine EC80; hits give low values; activity change, negative = inhibition, % at 10 µM; 3.2% of 360,000 active; AID 504652, 2011; in the data active = activity change below about -30%; note: % is set by controls: 0 for no effect and ±100 for the full control effect
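Using tetracycline-induced force-coupled D1 Hek293 cells and a calcium dye, signals were followed for 180 s after compound, then for 180 s after EC80 dopamine, to detect inhibitors.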
D3 antag = qHTS of D3 Dopamine Receptor Antagonist: qHTS. D(3) dopamine receptor (Homo sapiens), P35462. D3R cells, DiscoveRx beta-arrestin luminescence, antagonist mode; hits give low values. max response, negative = inhibition, %. 2.5% of 360,000 active; in the data active = max response below about -50%; inconclusive = no clear call, values can overlap the other calls; note: % is set by controls: 0 for no effect and ±100 for the full control effect
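Cells plated overnight at 1500 cells/well, then exposed to library compounds with dopamine controls for 90 minutes at 37 degrees C. DiscoveRx reagent added for 30–60 minutes at room temperature; luminescence read, quantitative HTS format.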
DRD3 agonist = qHTS of D3 Dopamine Receptor Agonist: qHTS. D(3) dopamine receptor (Homo sapiens), P35462. D3R DiscoveRx beta-arrestin cells, luminescence, 90 min. max activation, %. 0.58% of 410,000 active. AID 652048, 2013; in the data active = max activation above about 30%; note: 0% is about no effect
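Agonist-mode cell screen: cells plated at 1500/well and incubated overnight at 37 °C, then exposed to library compounds for 90 min at 37 °C. Detection reagent was added for 30–60 min at room temperature, and luminescence was read.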
D1 PAM = Potentiators of Human D1 Dopamine Receptor: qHTS. D(1A) dopamine receptor (Homo sapiens), P21728. HEK293 TREx D1 cells, calcium flux, dopamine EC20 potentiation. potentiation, % at 10 µM. 0.036% of 360,000 active. AID 504651, 2011; in the data active = potentiation above about 30%; note: 0% is about no effect
An asterisk follows results filed as active; ? = inconclusive; nt = no result shown.

SMILES	D1 agonist	D1 antag	D3 antag	DRD3 agonist	D1 PAM
Fc1cccc(NC(=S)NCCc2ccccc2)c1	19	-38*	11	5	-8
O=[N+]([O-])c1ccccc1OCCN1CCCC1	5	-38*	-61*	-13	-4
CCCNC(=S)Nc1cccc(C(F)(F)F)c1	17	-12	0	2	-2
CC1(C)CC(=O)C2=C(C1)NC1=C(C(=O)c3ccccc31)C2c1ccccc1 (centres undefined)	-1	0	-7	4	0
Cn1cc(-c2csc(C(C)(O)c3cccnc3)n2)cn1 (centres undefined)	nt	nt	24	-3	nt
O=C1C[C@@H]2c3c(cccc3CN1Cc1ccccc1F)C[C@@H](O)[C@H]2O	nt	nt	0	49*	nt
Cc1cc(Br)cc(C)c1OCC(=O)NNC(=O)c1cccs1	3	-37*	1	-2	0
COc1ccc(-c2c(-c3cc(OC)cc(OC)c3)n(C)c3ccc(-c4ccc5cc[nH]c5c4)cc23)cc1	nt	nt	4	10	nt
Cn1c(N=Nc2ccccc2)nc2ccccc21	6	0	-7	-5	-1
O=c1[nH]nc(N=Nc2c(O)[nH]c3ccc(F)cc23)c(=O)[nH]1	nt	nt	-21	-6	nt
C=CCC(CC=C)(CNC(=O)C(=O)Nc1cccc(C(F)(F)F)c1)c1ccccc1	30*	-1	nt	-3	2
FC(F)(F)c1ccccc1Cc1c(-c2ccc(Cl)cc2)nc2ccc(Br)cn12	nt	nt	-54*	-7	nt
OC1(C#Cc2c(-c3ccsc3)oc3ccc(N4CCOCC4)cc23)CCCCC1	nt	nt	62	2	nt
COc1ccc(CNC(=O)CSCc2cnn(-c3ccccc3)c2-n2cccc2)cc1OC	43*	-34*	nt	10	-4
COc1ccccc1-n1cnnc1SC(C)C(=O)NCC1CCCO1 (centres undefined)	1	-1	30	1	-1
COc1cc2ccnc(Cc3cccc(OC)c3OC)c2cc1OC	12	-44*	11	1	-1
COc1ccccc1NC1=C(Cl)C(=O)N(C2CCCCC2)C1=O	1	-88*	9	-2	-2
Cc1ccc(Cl)cc1N1CCN(C(=O)Cn2ncc3c4ccccc4n(C)c3c2=O)CC1	0	-33*	nt	6	-3
Cc1ccccc1CN1CCc2c(OCC(=O)N3CCCCC3)cccc2C1=O	3	-41*	0	9	-2
CCS(=O)(=O)c1nc(S(=O)(=O)c2ccc(C)cc2)c(N2CCN(CCO)CC2)s1	3	36	-18	-13	3
O=C(NCCc1ccccc1)c1ccccc1C(=O)NCCc1ccccc1	nt	nt	1	3	nt
O=C(NNc1ccc(C(F)(F)F)cc1[N+](=O)[O-])c1ccc(NS(=O)(=O)c2ccc(F)cc2)cc1	0	4	-73*	-25	-3
O=C(NCc1cccnc1)c1ccc(CS(=O)(=O)Cc2ccc(Cl)cc2)o1	3	-4	47	6	0
CC(C)C(=O)NC(c1ccccc1)c1cc([N+](=O)[O-])c2cccnc2c1O (centres undefined)	1	-10	-77*	-19	-9
Cc1cn2c(=O)cc(COC(=O)c3cccc(NC(=O)c4ccccc4C)c3)nc2s1	3	-59*	nt	-1	-1
Cc1ccc(NC(=O)CCSc2ccccc2)c(C)c1	0	-30*	nt	nt	5
O=C(Nc1cccc(C(F)(F)F)c1)C1CCN(S(=O)(=O)c2ccc(N3CCCC3=O)cc2)CC1	9	-47*	1	0	-11
CCN1CCN(CCNC(=O)c2ccc(/C=C3/Sc4ccccc4N(Cc4ccccc4C)C3=O)cc2)CC1	40*	-21	-1	-3	-14
